PubChem BioAssay (NCI)
About 83,000 compounds went through this panel and 20% of them were active in at least one assay; those are over-represented in the sample as a whole.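 Negative percent growth values reflect cell death: -40 means 40% of the cells present at the start died, and -100 means all died.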 Unmarked numbers belong to inactive results. Activity calls are given as the source filed them. The calls were made as follows: active = growth percent below 10; inactive = the rest.

Legend:
Experiment in all cases: NCI-60 one-dose screen, 48 h (100 = growth as untreated, 0 = no growth, -100 = all killed)
HCT-15 colon = settings: 10 µM unless noted
HT29 colon = settings: 10 µM unless noted
SNB-75 CNS = settings: 10 µM unless noted
SNB-19 CNS = settings: 10 µM unless noted
U251 CNS = settings: 10 µM unless noted
PC-3 prostate = settings: 10 µM unless noted
SK-MEL-5 melanoma = settings: 10 µM unless noted
UACC-62 melanoma = settings: 10 µM unless noted
LOX IMVI melanoma = settings: 10 µM unless noted
SK-MEL-28 melanoma = settings: 10 µM unless noted
SK-MEL-2 melanoma = settings: 10 µM unless noted
EKVX NSCLC = settings: 10 µM unless noted
SN12C renal = settings: 10 µM unless noted
UO-31 renal = settings: 10 µM unless noted
ACHN renal = settings: 10 µM unless noted
CAKI-1 renal = settings: 10 µM
A498 renal = settings: 10 µM unless noted
CCRF-CEM leukemia = settings: 10 µM unless noted
MOLT-4 leukemia = settings: 10 µM unless noted
TK-10 renal = settings: 10 µM unless noted

Structure (SMILES)	growth (HCT-15 colon)	growth (HT29 colon)	growth (SNB-75 CNS)	growth (SNB-19 CNS)	growth (U251 CNS)	growth (PC-3 prostate)	growth (SK-MEL-5 melanoma)	growth (UACC-62 melanoma)	growth (LOX IMVI melanoma)	growth (SK-MEL-28 melanoma)	growth (SK-MEL-2 melanoma)	growth (EKVX NSCLC)	growth (SN12C renal)	growth (UO-31 renal)	growth (ACHN renal)	growth (CAKI-1 renal)	growth (A498 renal)	growth (CCRF-CEM leukemia)	growth (MOLT-4 leukemia)	growth (TK-10 renal)
COc1cc(CN(c2ccc(Cl)cc2)C2OC(=O)c3ccccc32)cc(OC)c1OC (stereo not given)	38.2%	17.9%	68.6%	74.1%	36%	62.6%	73%	45.6%	44.9%	67.3%	41.6%	59.9%	61.3%	72.4%	85.7%	69.1%	40%	65.7%	35.4%	–
O=C(Nc1ccc(-n2cc(-c3ccncc3)c(-c3ccc(O)c(Cl)c3)n2)cc1)c1ccc(Cl)c(C(F)(F)F)c1	7.89% (active)	-33.9% (active)	59.7%	40.2%	15.7%	14.4%	-46.7% (active)	71.2%	-47.6% (active)	44.3%	-0.332% (active)	31.8%	45.2%	18.4%	17.4%	20.5%	77.7%	16.2%	16.8%	–
Cc1cc(SCc2ccc(Cl)cc2Cl)nc(SCc2ccc(Cl)cc2Cl)n1	93%	97.9%	96.1%	111%	105%	108%	96.1%	102%	99.5%	98.8%	103%	88.5%	112%	97.5%	–	–	–	108%	104%	94.9%
COc1ccc(-c2nnc(NC(=O)CN3CCN(c4cc5c(cc4F)c(=O)c(C(=O)O)cn5C4CC4)CC3)s2)cc1OC	103%	95.8%	90.8%	96.2%	99.7%	95.6%	99.1%	91.9%	74.3%	107%	102%	108%	95.5%	89.4%	109%	104%	80.5%	98.9%	93%	–
Nc1nccc2c1ccn2-c1cccc(NC(=O)c2ccc(N3CCOCC3)c(C(F)(F)F)c2)c1	9.8% (active)	-47.2% (active)	23.8%	31.9%	8.89% (active)	18%	-43.7% (active)	13.8%	5.35% (active)	47.3%	-6.68% (active)	44.4%	25.6%	7.5% (active)	13.3%	-0.708% (active)	-12.9% (active)	7.34% (active)	9.73% (active)	–
CC(C)(C)C(=O)/C=c1/[nH]c(=O)/c(=C/c2ccccc2O)s1	33.8%	72.2%	66.5%	66.5%	27.8%	53.4%	42%	58.3%	40%	69.6%	67.6%	61.1%	58.2%	67.4%	74.5%	81.1%	55.6%	57.8%	–	–
S=c1[nH]nc(Cn2c3ccccc3c3ccncc32)o1	110%	94.6%	102%	98.6%	94.8%	99.4%	102%	93.3%	97.8%	101%	96.6%	106%	102%	97.3%	–	–	97.3%	–	93.8%	102%
Oc1ccc(O)c(-[n+]2ccccc2)c1	105%	93.6%	104%	100%	97.1%	92.5%	97.7%	103%	95.7%	116%	101%	105%	98.1%	94%	–	–	–	101%	91.9%	100%
